Screening data (PubChem)
MbtI inh: blocks the Mycobacterium tuberculosis siderophore enzyme MbtI; P9WFX0; purified MbtI enzyme, fluorescence intensity read-out; inhibition, % (no concentration beside the values); actives 0.89% (n = 100,000); AID 493033; in the data active = inhibition mostly above about 56%, no sharp cut-off; inactive = mostly below about 77%
Mtb MenB inh: Mtb MenB enzyme inhibition. P9WNP5. inhibition, % (no concentration beside the values). MenB enzyme assay, absorbance read-out. actives 0.43% (n = 100,000); in the data active = inhibition above about 21%, passing the limit was not always enough
PV pol inh: poliovirus RNA polymerase inhibition. actives 0.66% (n = 150,000). P03300. poliovirus polymerase elongation, fluorescence polarization; active compounds read low. AID 588519. % elongation, % (compound at 16.7 µg/mL); in the data active = % elongation below about 90%
AID504770: growth inhibitors of E. coli YBA685 in a screen for V. cholerae RctB (chromosome II replication) inhibitors. z-score (no concentration beside the values). E. coli YBA685 rctB-dependent plasmid, OD600 growth, 3 h; active compounds read low. AID 504770. actives 0.27% (n = 130,000); in the data active = z-score below about -2, passing the limit was not always enough
Numbers without * were called inactive; i = inactive; x = no result shown. In the library only some 1.4% were active in any assay of this set; here they are far more common.

SMILES	MbtI inh	Mtb MenB inh	PV pol inh	AID504770
O=C(Nc1ccccc1)N(Cc1ccco1)Cc1cccs1	-14	-7	101	-0.55
O=S(=O)(Nc1cc(Cl)ccc1N1CCCCC1)c1cccc2nsnc12	3	5	103	0.4
Cc1cc(C)c(C#N)c(=S)[nH]1	90*	-19	101	2.4
N#CSC12CN3CN(CN(C3)C1)C2	6	33*	99	0.2
N#Cc1c(-c2ccc3c(c2)OCO3)cc(-c2ccc(F)cc2)nc1N	75	-12	101	-1.1
CC(C)(C)OC(=O)NCc1cccs1	6	33*	102	0.95
COc1ccc(NC(=O)c2sc(=S)n3c2[nH]c(=O)c2ccccc23)cc1	94*	-48	102	0.85
O=C(Nc1ccccc1)c1ccccc1OCC(=O)N1CCCC1	-8	-16	105	-3*
Cc1ccc(C(=O)C2CCN(C(=O)Cc3ccccc3)CC2)cc1	-4	-5	100	0.7
COc1ccc(-c2sc(C(=O)O)cc2C)cc1	90	11	102	0.65
CN(C)c1ccc(CNCCC2(c3ccccc3)CCOC(C)(C)C2)cc1 (stereo unspecified)	x	5	104	1.1
O=C(c1ccc(F)cc1)C1CCN(C(=O)C2CC2)CC1	7	1	100	-0.25
Cc1ccccc1NC(=O)c1c(NC(=O)C(C)Oc2cccc(Cl)c2)sc2c1CCCC2 (stereo unspecified)	x	x	87*	x
CCSc1nnc(C2CCCN(S(C)(=O)=O)C2)n1C(C)C (stereo unspecified)	21	-30	105	-1.5
COc1ccccc1-c1nnc(SCC(=O)c2ccc(F)cc2)n1-c1ccccc1	x	x	83*	x
O=C(Nc1cc(C(F)(F)F)cc(C(F)(F)F)c1)C(=S)NCCNc1cccc2ccccc12	x	-8	71*	0.25
CCN(CCO)c1nc(NC2CCCCC2)c2cnn(C)c2n1	-22	-19	105	-2.1*
N=C(N)SCP(=O)(c1ccccc1)c1ccccc1	21	49*	99	0.65
CCOC(=O)c1c(-c2ccc(C)cc2)csc1NC(=O)c1cc(-c2ccc(OC)cc2)on1	x	x	105	x
CCC(C)Sc1n[nH]c(=S)s1 (stereo unspecified)	99*	6	101	-0.45
CCC(N)C(=O)c1ccc(Cl)cc1 (stereo unspecified)	3	32*	101	-0.45
N#Cc1c(N(C(=O)/C=C/c2ccco2)C(=O)/C=C/c2ccco2)oc(-c2ccco2)c1-c1ccco1	4	-16	89*	0.85
N#C/C(=C\NC(=O)c1ccccc1)C(=O)N1CCOCC1	23	-14	102	0.75
Cn1cc(NC(=O)Nc2ccccc2F)c2ccccc2c1=O	-32	-8	84*	0.55
COCCn1c(C)nc2c(c1=O)c1nc3ccccc3nc1n2-c1ccc(Cl)c(Cl)c1	9	5	101	-0.3
SMILES	MbtI inh	Mtb MenB inh	PV pol inh	AID504770
COc1ccccc1/C=C1/SC(=S)NC1=O	-2	x	107	0.15
Cc1ccc(OC(=O)c2cc3c(C)nn(-c4ccccc4)c3s2)cc1	0	15	100	0.45
COC(=O)Cn1c(C(=O)OC)cc2c1ccn2-c1ccc(F)cc1	89	8	101	0.1
O=C(c1cc2c(s1)CCCCCC2)N1CCC2(CC1)OCCO2	1	-8	99	-0.1
CC(C)C(NC(=O)c1ccc(F)cc1)C(=O)O (stereo unspecified)	x	x	x	-0.15
CC(C)[C@H](NC(=O)c1ccc(C(C)(C)C)cc1)C(=O)NCc1ccco1	-40	-15	106	0.05
COc1cccc(C(=O)Nc2c3c(nn2-c2ccc(C)cc2)CS(=O)C3)c1 (stereo unspecified)	x	x	x	0.8
CC1=NN(c2ccccc2)C(=O)/C1=C1/C(=O)N(c2ccccc2)N=C1C	9	-11	57*	0.3
COc1cc2cc3c4cc(OC)c(OC)cc4cc[n+]3c(C)c2cc1OC	55	3	88*	-0.35
CCc1ccc(-c2nn(-c3ccccc3)cc2/C=C(/C#N)C(N)=O)cc1	-69	-31	99	0.45
CCN1CCN(c2ncc3c(n2)CCN(Cc2cc(F)cc(F)c2)C3)CC1	x	x	86*	x
CCS(=O)c1ccccc1C(=O)NCc1ccc(F)cc1 (stereo unspecified)	86*	4	99	0
O=C(NCCCSc1ccccc1)Nc1ccccc1	-10	-9	110	0.05
CC(C)(C)c1oc(C(=O)O)cc1CN1CCCC1	x	1	101	-0.6
CCOC(=O)C1=C(NC(=O)c2cccc(F)c2)Nc2ccccc2N=C1	18	-33	103	-0.65
